WRN helicase inh: blocks human WRN helicase; hit rate 0.46% among 360,000; Q14191; Potency, µM (series often up to 114 µM), for inactives: at the highest dose activity change, negative = inhibition, usual class: inhibitors; WRN helicase unwinding, fluorescent forked duplex, kinetic; further: on the % scale 0 is the no-effect control and ±100 the full control effect; nearly all actives have a fitted effect of over 55% in size
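Enzyme (20 nM final) and test compound sit together 15 min at room temperature before substrate addition. Substrate is a single-forked duplex oligonucleotide (100 nM) labelled with fluorophore and quencher, with 2 mM ATP; helicase unwinding raises red fluorescence, read kinetically.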
POLI inh: inhibitors of human DNA polymerase iota; AID 588590; hit rate 1% among 390,000; Pol iota fluorescent replication assay, 10 min; Potency, µM (titrated, usually from 115 µM), for the others: top-dose activity, negative = inhibition, usual class: inhibitors; Q9UNA4
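Fluorescent replication assay read twice, at 0 min and 10 min after adding 50 nM (final) substrate. Enzyme (10 nM) and compounds were first incubated 15 min at room temperature; enzyme-free buffer wells were negative controls.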
FEN1 inhibitor: human FEN1 inhibition. hit rate 0.35% among 390,000. Potency, µM (series often up to 114 µM), for the others: at the highest dose activity change, negative = inhibition, actives largely listed as inhibitors. Recombinant FEN1 flap cleavage, fluorescence, 15 min; further: on the % scale 0 is the no-effect control and ±100 the full control effect; nearly all actives have a fitted effect of over 65% in size
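Concentration–response screening of FEN1 (10 nM): 15 min compound preincubation at room temperature, reaction started with 50 nM substrate and read at 0 and 15 min. Corrected, normalized data were fitted by a four-parameter Hill equation.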
Pol eta inh: DNA polymerase eta (human) inhibition. recombinant Pol eta, fluorescent DNA replication assay. Potency, µM (highest dose often 114 µM), for the others: top-dose activity change, negative = inhibition, most hits filed as inhibitors. hit rate 1.2% among 390,000. AID 588591; further: on the % scale 0 is the no-effect control and ±100 the full control effect
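Pol eta (10 nM) was preincubated with compounds for 15 min at room temperature, after which fluorescent replication substrate (50 nM final) was added to start the reaction. Fluorescence was read kinetically at 0 and 10 min.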
POLK inh: blocks human DNA polymerase kappa activity; AID 588579; hit rate 0.53% among 400,000; purified Pol kappa, fluorescent DNA synthesis assay, 10 min; Potency, µM (series often up to 107 µM), inactives show at the top dose activity, negative = inhibition, hits mostly inhibitors; further: on the % scale 0 is the no-effect control and ±100 the full control effect
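Here, compound and 10 nM enzyme are combined for 15 min at room temperature; adding 50 nM substrate (final) starts DNA synthesis, tracked by fluorescence at 0 and 10 min against buffer-only wells.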
Pol beta inh: blocks human DNA polymerase beta activity; Potency, µM (series often up to 114 µM), without a hit: top-dose activity change, negative = inhibition, usual class: inhibitors; AID 485314; Pol beta primer extension/strand displacement, fluorescence kinetic; hit rate 1.3% among 340,000; further: on the % scale 0 is the no-effect control and ±100 the full control effect
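Pol beta (10 nM) and compounds were preincubated 15 min at room temperature, then 50 nM substrate (final) started primer extension/strand displacement. Reads were taken at 0 and 10 min; concentration-response data were fitted to a four-parameter Hill equation.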
Starred values were filed as active, the others as inactive; ? = inconclusive; nt = not tested or not shown; [ ] = another dose, or the depositor's remark. An excerpt weighted towards active compounds, which were near 2.4% of everything screened. The call rests on the fitted dose curve; in most records, active means well fitted curve in the direction sought with a large enough effect; inconclusive means small, poorly fitted or top-dose-only effect, or another doubt; inactive means no such curve, though single readings can be large; an effect the other way counts as inactive or inconclusive. Potency means the concentration at half of the fitted maximal effect.

SMILES	WRN helicase inh	POLI inh	FEN1 inhibitor	Pol eta inh	POLK inh	Pol beta inh
COc1cc2c(NC3CCN(C)CC3)nc(N3CCCN(C)CC3)nc2cc1OCCCN1CCCCC1	nt	?	22.4µM*	nt	-27.2%	nt
O=C1N(Cc2ccccc2)CC2(Br)COCOC12O (stereo not drawn)	17.8µM*	-3.7%	-31.9%	2.2%	-8.4%	nt
COc1ccccc1NC(=O)Nc1cnccn1	-1.6%	29.9%	-0.4%	-1.1%	-12.8%	-20.4%
O=c1cc(CSc2ccc(Cl)cc2)[nH]c2[nH]n(-c3ccccc3)c(=O)c12	-20.3%	?	10.0%	-16.3%	?	39.8µM*
CC(Oc1ccccc1)C(=O)N=Nc1c(O)[nH]c2ccc([N+](=O)[O-])cc12 (stereo not drawn)	1.0%	79.4µM*	10.5%	35.5µM*	-11.8%	-25.4%
CC(/C=N/NC(=O)Cc1cccs1)=C\c1ccco1	-13.0%	-7.0%	9.3%	?	-12.9%	26.2%
COc1cc(S(=O)(=O)O)c(C)cc1N=Nc1c(O)ccc2cc(S(=O)(=O)O)ccc12	nt	44.7µM*	35.5µM*	nt	79.4µM*	nt
COC(=O)c1c(C)sc(-c2c(-c3ccc(F)cc3)[nH]c3[nH]c(=O)[nH]c(=O)c23)c1O	nt	?	-0.6%	nt	?	56.2µM*
CC(=O)N1c2ccc(S(=O)(=O)NCC3CCC(C(=O)Nc4cccc(F)c4)CC3)cc2CC1C (stereo not drawn)	nt	-20.0%	-20.5%	-4.3%	-7.4%	29.8%
CCc1ccc(NC(=O)c2ccc(NS(=O)(=O)c3c(C)noc3C)cc2)cc1	nt	-25.7%	-11.4%	-3.2%	-6.9%	78.2%
O=C1S/C(=C\c2ccc(O)c([N+](=O)[O-])c2)C(=O)N1Cc1cccc([N+](=O)[O-])c1	-8.3%[11.6 µM]	?	?	?	?	31.6µM*
C=CCn1c(SCC(=O)N2CCCC2)nc2scc(-c3cccs3)c2c1=O	-22.8%	16.5%	7.5%	?	-7.7%	-4.4%
CCOC(=O)c1c(C)n(-c2ccccc2)c2ccc(OC(=O)c3ccc(OCC)c(OCC)c3)cc12	nt	15.9%	10.5%	-15.9%	10.7%	1.5%
CC1CC(C)CN(c2oc(-c3ccc(OCc4ccccc4Cl)cc3)nc2C#N)C1 (stereo not drawn)	nt	0.5%	-14.0%	nt	-12.9%	nt
CCN(CC)C(=O)CSc1nc2cc3c(cc2c(=O)n1Cc1ccc(C(=O)NCCc2ccc(OC)c(OC)c2)cc1)OCO3	nt	22.9%	1.9%	-8.5%	-6.6%[60.1 µM]	14.7%
COc1ccc(-c2cc(=O)c3cc(OC)ccc3[nH]2)cc1	3.0%	35.5µM*	-18.6%	1.4%	4.4%	14.2%
O=c1c(-c2cccs2)nc2cnc(N3CCNCC3)nc2n1Cc1cccs1	nt	nt	nt	nt	31.6µM*	nt
CCCCNC(=O)[C@@H]1CC=C[C@@H]2CCN(Cc3ccc(OC)c(OC)c3)C(=O)[C@@H]21	nt	14.1%	8.4%	nt	19.4%	nt
O=c1c2cc3c(cc2n(Cc2ccc(Cl)cc2)c(=O)n1Cc1nc(-c2ccccc2)no1)OCO3	nt	89.1µM*	16.5%	-9.3%	?	-1.1%
O=C1C[C@@H](c2ccc(O)c(O)c2)Oc2c1ccc(O[C@@H]1O[C@H](CO)[C@@H](O)[C@H](O)[C@H]1O)c2O	nt	nt	nt	nt	2.67µM*	nt
Cc1c(Br)c(O)c(Br)c(O)c1/C=N/n1c(-c2ccccc2)n[nH]c1=S	44.7µM*	7.94µM*	35.5µM*	3.16µM*	35.5µM*	50.1µM*
O=C(O)c1ccc(-n2ncc3c2/C(=C/c2cccc([N+](=O)[O-])c2)CC3)cc1	-16.2%	?	0.6%	50.1µM*	-9.4%	0.6%
COc1cc(OC)c(NC(=O)N2CCc3c([nH]c4ccccc34)C2c2ccccc2F)cc1Cl (stereo not drawn)	nt	-13.4%	-1.8%	3.2%	-0.4%	1.1%
Cc1cc2nc(-c3ccc(SCC(=O)Nc4ccc(S(=O)(=O)NC5CC5)cc4)nc3)[nH]c2cc1C	1.2%	?	-1.3%	?	-5.6%	?
c1ccc(CNc2ncnc3ccccc23)cc1	4.7%	-7.2%	4.1%	-9.8%	0.4%	3.4%
SMILES	WRN helicase inh	POLI inh	FEN1 inhibitor	Pol eta inh	POLK inh	Pol beta inh
CN(CC(=O)O)c1ccc(/C=C/c2ccnc3ccccc23)cc1	nt	32.3%	-1.5%	nt	5.6%	nt
O=C1CCCN2N=C(SCC(=O)Nc3nccs3)SC2=N1	?	?	10.7%	79.4µM*	-8.2%	31.6µM*
C=CCc1cccc(/C=C/c2cc(=O)c3ccccc3[nH]2)c1O	-1.9%[11.6 µM]	?	-12.3%	?	-14.9%	39.8µM*
O=C(O)CCCCCNS(=O)(=O)c1ccc2c3c(cccc13)C(=O)N2	?	?	-1.1%	?	?	15.8µM*
COc1ccc2[nH]c(=O)c(CN(C3CCCCC3)C(c3nnnn3Cc3ccco3)C(C)C)cc2c1 (stereo not drawn)	?	15.8µM*	-5.9%	17.8µM*	?	35.5µM*
CCOc1ccc(C(=O)Nc2c(C)nc(Nc3ccccc3)nc2Nc2ccccc2)cc1OCC	nt	70.8µM*	?	-13.7%	-20.1%	14.8%
COc1cc(NC(=O)c2ccccc2)ccc1NC(=O)c1cc2ccccc2o1	15.5%	57.5%	5.2%	-17.3%	3.9%	2.9%
COc1ccc(O)c(C(=O)C2c3ccccc3C(=O)N2c2ccc(C)cc2)c1 (stereo not drawn)	50.1µM*	8.1%	-6.4%	-12.6%	-17.2%	-9.2%
CC(Cc1ccc(O)c(O)c1)C(C)Cc1ccc(O)c(O)c1 (stereo not drawn)	17.8µM*	44.7µM*	?	28.2µM*	10µM*	nt
Brc1ccc2c(ccc[n+]2CCc2ccccc2)c1	nt	1.8%	15.6%	nt	7.5%	nt
Cc1ccc(CN(Cc2cc3cc4c(cc3[nH]c2=O)OCCO4)Cc2nnnn2Cc2ccco2)cc1	-19.9%[11.6 µM]	20µM*	-14.7%	?	70.8µM*	28.2µM*
CSc1ccc(CCNC(=O)CN2C(=O)COc3ccc(S(=O)(=O)N4CCCCCC4)cc32)cc1	nt	-15.2%	4.2%	-3.0%	-3.5%	24.4%
NC(=O)C1CCCN1C(=O)C(Cc1cnc[nH]1)NC(=O)C1CCC(=O)N1 (stereo not drawn)	nt	nt	nt	nt	11.6%[60.1 µM]	nt
COc1ccc(/C=C/c2ccc3ccccc3[n+]2C)cc1OC	-19.5%	-86.8%	-15.4%	-2.2%	?	28.2µM*
COc1ccc2c(c1)c1ccc3c(c1n2C)C(=O)C=CC3=O	-15.9%	17.8µM*	?	-4.2%	3.4%	19.3%
COc1ccccc1OC(=O)CCN1c2ccccc2Sc2ccccc21	-13.4%	-1.8%	-17.7%	-10.5%	-1.3%	13.0%

Bioassay records deposited in PubChem by National Center for Advancing Translational Sciences (NCATS).
